PfHsp90 set2 – reduces growth (ATP signal) of yeast expressing P. falciparum Hsp90; S. cerevisiae expressing PfHsp90, BacTiter-Glo ATP, 48 h; yeast lacking PDR1 and PDR3 efflux regulators; inhibition, % at 9.4 µM; actives 0.32% (n = 310,000); AID 504621;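 active = every replicate shows inhibition above about 80%, whatever the replicate mean, limit read from the data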;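 note: 0% = DMSO neutral controls and 100% = 20 µM radicicol positive controls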
NALP3 yeast inh – inhibitors of NALP3 inflammasome in yeast. inhibition, % at 10 µM. Yeast reconstituted NLRP3/ASC/caspase-1, beta-gal luminescence, 24 h. actives 0.39% (n = 330,000);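 active = inhibition of 50% or more; inactive = inhibition below 50%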;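 note: plate controls were induced DMSO wells for no effect and uninduced yeast grown without galactose for full effect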
tim23-1 inh – inhibits growth of tim23-1 mutant yeast; actives 1.3% (n = 330,000); inhibition, % at 20 µM; AID 463212; S. cerevisiae tim23-1 growth, BacTiter-Glo luminescence, 24 h;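 active = growth inhibition of the mutant yeast at or above 50%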;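 note: temperature-sensitive mutant grown at 25 °C; plate controls were DMSO-treated mutant yeast for no effect and medium wells lacking yeast for full effect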
tim10-1 inh – tim10-1 yeast growth inhibition. S. cerevisiae tim10-1 ts strain growth, BacTiter-Glo, 24 h. inhibition, % at 20 µM. actives 2.2% (n = 330,000);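 active = inhibition of at least 40%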;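 note: mutant grown at 25 °C; 0% = DMSO wells with yeast and 100% = wells holding no yeast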
NALP1 yeast inh – NALP1 inhibition | actives 0.61% (n = 280,000) | inhibition, % at 10 µM | AID 2071 | S. cerevisiae NALP1/ASC/caspase-1 growth, X-gal OD620, 72 h; in the data active = inhibition mostly above about 24%, no sharp cut-off; inactive = mostly below about 32%
TIM10 inh – inhibits growth of TIM10 yeast strain; S. cerevisiae TIM10 strain growth, BacTiter-Glo luminescence, 24 h; AID 463195; actives 1.4% (n = 330,000); inhibition, % at 10 µM;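 active = inhibition of 40% or more at the single tested concentration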;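 note: wild-type TIM10 isogenic control strain grown at permissive 25 °C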
tim10 confirm – TIM10 yeast growth inhibition, confirmed; shares compounds with TIM10 inh; S. cerevisiae tim10 strain growth, BacTiter-Glo luminescence, 24 h; inhibition, % at 10 µM; actives 63% (n = 4,600); AID 463215;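 active = inhibition of yeast growth at or above a set limit in either of two replicates at 10 µM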;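 note: this counterscreen used the strain with wild-type TIM10; 0% = yeast with DMSO and 100% = medium wells lacking yeast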
An asterisk follows results filed as active; nt = not tested or not shown. Rows were chosen to be rich in hits. Some 4.2% of all compounds tested hit in one or more screens of this group.

SMILES | PfHsp90 set2 | NALP3 yeast inh | tim23-1 inh | tim10-1 inh | NALP1 yeast inh | TIM10 inh | tim10 confirm
COc1ccc(S(=O)(=O)N(C)C)cc1NC(=O)CN1C(=O)NC2(CCCC2)C1=O | -49.5 | -13.3 | 11.5 | -1.6 | 13.5 | -16.7 | nt
CCCn1cc(NC(=O)c2cc(-c3ccccc3)on2)cn1 | 1.3 | 47.2 | 41.3 | 28.0 | 6.1 | 42.8* | 41.5*
N/C(=N\OC(=O)c1cccc2ccccc12)c1ccccn1 | -16.3 | 21.9 | 48.7 | 21.6 | 9.4 | 55.2* | 55.5*
CCOc1cc(-c2cc(-c3ccc(C)o3)nc(N)c2C#N)ccc1O | -78.6 | 6.2 | 31.1 | 39.8 | 16.0 | 43.2* | 21.1
O=C1Nc2cc3c(cc2C1=O)sc1ccccc13 | nt | 23.1 | -0.1 | 22.0 | 19.5 | 49.6* | 68.2*
O=C(Cn1cnc2c(oc3ccccc32)c1=O)c1ccccc1 | nt | 48.8 | 42.1 | 16.4 | -10.6 | 48.9* | 29.1
O=C1NC(=O)c2cc(Oc3ccc([N+](=O)[O-])cc3)ccc21 | -27.8 | -18.7 | 11.9 | 3.2 | 9.3 | -3.3 | nt
NNC(=O)c1cc2c(N3CCC(Cc4ccccc4)CC3)ncnc2s1 | -0.7 | 9.9 | 20.9 | 36.4 | 7.6 | 16.3 | nt
CC(=O)Nc1ccc(/C=C(\C#N)C(=O)NC2CCCCC2C)cc1 (stereo not given) | -0.4 | 15.7 | 47.3 | 38.4 | 6.0 | 68.3* | 45.4*
O=C(O)/C=C/c1cnc2ccccc2c1 | -14.5 | -8.2 | -0.9 | -9.4 | -6.0 | -13.1 | nt
O=C(O)CC(C(=O)O)c1ccc(OCCCCOc2ccc(C(CC(=O)O)C(=O)O)cc2)cc1 (stereo not given) | -8.2 | 1.7 | 12.1 | 12.2 | 2.1 | 2.0 | nt
COCc1ccc(-c2c(-c3ccsc3)sc3ccccc23)cc1 | -2.3 | 4.1 | 2.7 | 0.1 | nt | -2.6 | nt
COc1ccc(NC(=S)NCCc2ccc(Cl)cc2)c(OC)c1 | 2.4 | 23.3 | 46.8 | 35.6 | 8.6 | 41.0* | -34.8
CC(C)n1c(CN2CCN(C(=O)c3ccco3)CC2)nc2c1c(=O)n(C)c(=O)n2C | -7.5 | 1.0 | 3.6 | 12.9 | 10.9 | 9.7 | nt
Cc1cc(C)c(NS(=O)(=O)c2ccccc2)c(C)c1NS(=O)(=O)c1ccccc1 | -2.6 | nt | nt | nt | nt | nt | nt
COc1cccc(-c2c3c([nH]c(=O)c2C#N)CCc2cc(OC)ccc2-3)c1 | nt | -10.5 | -1.6 | -0.5 | nt | -9.7 | nt
Oc1ccc(-c2c(-c3ccsc3)sc3ccccc23)cc1 | 107.0* | 8.3 | 40.8 | 30.1 | 22.2 | 48.3* | 61.4*
O=C(NCc1ccccc1F)C1CCCN1C(=O)Nc1ccc(Cl)cc1 (stereo not given) | 1.8 | 0.0 | -2.5 | -12.3 | 25.5 | -5.2 | nt
O=C(C1CCC(Cn2c(=S)[nH]c3ccccc3c2=O)CC1)N1CCN(c2ccccc2)CC1 (stereo not given) | nt | 7.3 | 30.6 | 26.3 | nt | 46.2* | 37.5*
COc1cc(OC)cc(C(=O)NNC(=O)CCC2CCCC2)c1 | -22.3 | 12.7 | -1.8 | -11.0 | nt | 2.0 | nt
COc1cccc(/C=N/NC(N)=S)c1OCc1cccc(Cl)c1 | 10.4 | 27.6 | 19.8 | 36.1 | -7.8 | 45.6* | 47.8*
O=C(Oc1coc(CSc2ncccn2)cc1=O)c1ccc(Br)o1 | -8.5 | -3.7 | 24.9 | 37.3 | 12.2 | 43.6* | 17.9
COc1ccc(OC)c2sc(N3CCN(C(=O)c4ccc([N+](=O)[O-])s4)CC3)nc12 | 40.9 | 7.9 | -53.9 | 34.3 | nt | -86.8 | nt
COC(=O)c1cc2ccccc2c(-c2c(OC)c(C(=O)OC)cc3ccccc23)c1OC | nt | 17.8 | 46.0 | 30.4 | 8.7 | 44.0* | 29.9*
COc1ccc(/C=N/NC(=S)N[C@H]2CC3CCC2C3)cc1 (stereo not given in full) | -10.5 | 19.3 | 29.0 | 29.2 | 9.0 | 46.7* | 36.2*
SMILES | PfHsp90 set2 | NALP3 yeast inh | tim23-1 inh | tim10-1 inh | NALP1 yeast inh | TIM10 inh | tim10 confirm
CN(C)C1=NC[C@H](Cc2ccccc2)N1CC1CCCCCC1 | 2.3 | 5.2 | 1.7 | -17.8 | nt | -4.4 | nt
Cc1ccccc1-n1c(-c2csc3ccccc23)n[nH]c1=S | -20.0 | 7.9 | 31.6 | 34.7 | 15.2 | 40.4* | -30.5
O=C(Nc1ccc(NC(=O)C2CCCCC2)nc1)c1cccs1 | 4.7 | -8.6 | 46.9 | 22.1 | -1.3 | 47.5* | 22.8
COc1ccccc1OCC(=O)Nc1ccncc1 | 23.1 | -1.1 | -5.2 | -11.9 | 8.2 | -1.8 | nt
O=C(Nc1ccc2nc(-c3cccs3)[nH]c2c1)c1cccs1 | -4.5 | -5.9 | 36.0 | 8.9 | 13.1 | 51.8* | 33.2*
O=C(COC(=O)CNC(=O)c1ccccc1Cl)Nc1cc(C(F)(F)F)ccc1Cl | 1.8 | 12.9 | 16.1 | 6.9 | nt | 3.7 | nt
O=C(Nc1ccc(S(=O)(=O)Nc2ncccn2)cc1)C1=NN(c2ccccc2)C(=O)CC1 | 6.5 | 2.5 | -11.5 | -12.3 | -1.7 | 4.5 | nt
CCNC(=S)N=Nc1c(O)[nH]c2ccc(C(C)C)cc12 | 0.3 | 25.5 | 35.2 | 31.9 | 24.8 | 40.6* | -19.5
C[C@@H]1CN(S(=O)C(C)(C)C)[C@@H](CCO)/C1=C\c1ccccc1 (stereo not given in full) | -0.4 | nt | nt | nt | nt | nt | nt
Cc1ccccc1-n1ncc2c1CC(C)(C)CC2NC(=O)c1snnc1C (stereo not given) | -43.1 | 7.2 | 16.8 | 21.4 | 8.6 | -2.9 | nt
Cc1nc(COc2ccc(C(=O)NCc3ccccc3CN3CCCCC3)cc2)cs1 | -3.5 | 22.6 | 16.7 | 30.0 | nt | 3.6 | nt
CCc1cccc(C)c1NC(=S)NCC1CCN(c2ccc(OC)cc2)C1 (stereo not given) | -38.1 | 12.3 | 36.3 | 27.2 | -22.5 | 57.2* | 58.7*
COc1cccc(-c2csc(N3CCN(C(=O)NC45CC6CC(CC(C6)C4)C5)CC3)n2)c1 | -25.6 | 14.7 | 23.7 | 33.6 | -1.0 | 41.8* | 24.7
Cc1ccc(Cc2cnc(NC(=O)c3cccs3)s2)cc1 | -5.2 | 23.1 | 49.4 | 35.0 | -8.7 | 54.1* | -15.0
O=C(Nc1ccc(Cl)c([N+](=O)[O-])c1)C(Sc1ccccc1)c1ccccc1 (stereo not given) | 3.7 | 21.8 | 31.9 | 27.1 | 11.1 | 41.8* | 43.0*
Cn1c(/C(C#N)=C/c2cccc(O)c2)nc2ccccc21 | 7.6 | 10.8 | 42.2 | 39.2 | 40.7* | 42.7* | 35.9*
COC(=O)c1ccc2c(CCO)c[nH]c2c1 | 3.0 | 1.5 | 9.7 | 1.3 | 7.3 | -6.5 | nt
O=C1CN(c2ccccc2)C(=S)N1c1ccccc1 | -18.6 | 12.6 | 42.3 | 18.4 | 15.5 | 4.3 | nt
O=C(O)C1CCCCC1C(=O)Nc1cccc(Br)c1 (stereo not given) | 12.4 | 8.0 | 9.8 | -14.4 | nt | -9.1 | nt
Cc1ccc(S(=O)(=O)N(C)C)cc1NC(=O)C1CCCN(C(=O)c2ccc(Cl)cc2)C1 (stereo not given) | 17.6 | 6.1 | 15.4 | 9.3 | nt | 2.7 | nt
